AHR act – activates the human aryl hydrocarbon receptor | AID 2796 | activation, % at 5 µM | AHR-responsive luciferase reporter cells, luminescence | 320,000 compounds, 2.5% hits | P35869; in the data active = activation above about 47%
rCAG RNA binder – r(CAG) repeat RNA binding; TO-PRO-1 dye displacement fluorescence; inhibition, % at 3 µM; 370,000 compounds, 1.3% hits;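 active = inhibition above the plate cutoff, the mean of all test compounds on that plate plus 3 SD, cut at about 35% in these data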;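 note: higher means more dye released from RNA so lower well fluorescence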
ADAM17 inh – ADAM17 inhibition, QFRET primary screen | 370,000 compounds, 0.83% hits | recombinant ADAM17, EDANS/DABCYL FRET peptide cleavage | P78536 | AID 720648 | inhibition, % at 6.95 µM;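 active = inhibition above the mean of compounds lying between control limits plus 3 SD, set per campaign, cut at about 8.5% in these data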
GRIN3A LBD mod – modulates the human NR3A ligand-binding domain; NR3A LBD differential scanning fluorimetry, Tm shift; 0% = protein alone, 100% = glycine-bound protein; Tm shift relative to glycine control, % at 25 µM; 340,000 compounds, 2.5% hits;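 active = melting temperature shift of at least 10% of the positive control shift, at one fixed dose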
KLK7 zymogen act – activates the human kallikrein-7 zymogen. purified proKLK7, EDANS-DABCYL substrate fluorescence; 100% is mature enzyme control, 0% vehicle. activation, % at 7 µM. 370,000 compounds, 0.9% hits. AID 652039;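 active = activation above the mean of all tested compounds plus 3 SD, computed per campaign excluding outliers beyond control limits, cut at about 13% in these data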
Target sequence (P49862 whole entry, looked up): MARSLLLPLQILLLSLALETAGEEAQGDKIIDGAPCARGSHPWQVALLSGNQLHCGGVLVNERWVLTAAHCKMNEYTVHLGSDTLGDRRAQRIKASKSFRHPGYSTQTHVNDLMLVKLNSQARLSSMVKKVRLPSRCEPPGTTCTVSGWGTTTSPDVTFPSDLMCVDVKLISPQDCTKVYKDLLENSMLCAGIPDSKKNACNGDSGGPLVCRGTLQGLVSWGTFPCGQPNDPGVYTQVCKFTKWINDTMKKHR
ADAM10 inh – inhibits human ADAM10 | O14672 | recombinant ADAM10, EDANS/DABCYL FRET peptide cleavage, 3 h | AID 720582 | 370,000 compounds, 0.62% hits | inhibition, % at 7 µM;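 active = inhibition above a per-campaign cutoff equal to the mean of compounds falling between control-based bounds plus 3 SD, cut at about 20% in these data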
Of the large screens only hits and unclear results are named; the others gave an inactive call. An excerpt weighted towards active compounds, which were near 7% of everything screened.

COc1cccc(-c2csc(N3CCN(C(=O)Nc4ccc(Cl)cc4)CC3)n2)c1	GRIN3A LBD mod 15
CCOC(=O)c1c(CC(C)C)csc1NC(=O)COC(=O)c1ccc(O)cc1	GRIN3A LBD mod 25 (no result: AHR act)
C=CCN=C1NC(CCc2ccccc2)C(C(=O)OC)=C(C)N1C (configuration not stated)	none (no result: AHR act, GRIN3A LBD mod)
C(=N\Nc1ccccn1)/c1c[nH]c2ccccc12	AHR act 47.6
C=CCSc1cc(C)nc2c(-c3ccccc3)cnn12	AHR act 99
COC(=O)[C@@]12CCCCC3=C1N(CCC3)C(=O)[C@H]2CC(=O)NCc1ccc(C)o1	none (no result: AHR act, GRIN3A LBD mod)
CCOC(=O)Cn1cnc2c(nnn2-c2ccc(F)cc2)c1=O	none
COCc1ccc(C(=O)N2CCCC(N(C)CCc3ccc(OC)c(OC)c3)C2)s1 (configuration not stated)	GRIN3A LBD mod 14
COc1cccc(N2CC(O)=C(c3nc4ccccc4s3)C2=N)c1	AHR act 57
O=C(Nc1ccccn1)c1ccc(-c2ccccc2)cc1	GRIN3A LBD mod 36
CCOC(=O)C(=CNc1ccc2c(c1)c1ccccc1n2CC)C(=O)OCC	none
COc1cccc(C(=O)/C=C/Nc2cccc(O)c2)c1	GRIN3A LBD mod 13 (no result: rCAG RNA binder, ADAM17 inh, KLK7 zymogen act, ADAM10 inh)
CCCc1[nH]n(-c2ccc([N+](=O)[O-])cc2)c(=O)c1C=NCCc1c[nH]c2ccccc12	GRIN3A LBD mod 22
CCN(c1ccc(C)cc1)S(=O)(=O)c1nnc(NC(=O)c2ccco2)s1	rCAG RNA binder 44
CCOC(=O)[C@@]12CCC3=C1N(CCC3)C(=O)[C@H](CC(=O)NCCCCc1ccccc1)C2	none (no result: AHR act, GRIN3A LBD mod)
C#CCNC(=O)CSCc1nc(-c2ccc(OCC)cc2)oc1C	none (no result: AHR act, rCAG RNA binder, GRIN3A LBD mod, KLK7 zymogen act)
Cc1cc(C)cc(NCc2cc(=O)oc3cc(-c4ccccc4)c(O)cc23)c1	AHR act 50
CN1CC=C(c2ccccc2)N(c2ccc(Cl)cc2)C1=O	none (no result: AHR act, GRIN3A LBD mod)
Cc1cc(-c2n[nH]c(=S)n2/N=C/C(Cl)=C/c2ccccc2)n[nH]1	none
COc1ccc(C2CC(c3ccccc3)n3nnnc3N2)cc1 (configuration not stated)	GRIN3A LBD mod 411
COC(=O)[C@]12CCCCC=C1N(Cc1ccc(OC)cc1)C(=O)[C@@H]2CC(=O)N1CCCC1	none (no result: AHR act, GRIN3A LBD mod)
CCCC(=O)Oc1c(S(=O)(=O)c2ccc(C)cc2)c(C)nn1C(C)(C)C	none
Cc1ccc2nc(SC(C)C(=O)NC3CCCC3)[nH]c2c1 (configuration not stated)	AHR act 49
O=C(/C=C/c1ccccc1)NC(=S)NNC(=O)Cc1cccs1	AHR act 48.5
COc1ccc(N(C(=O)c2cnccn2)C(C(=O)NCc2ccccc2)c2ccc(O)cc2)cc1 (configuration not stated)	none
CCOC(=O)Nc1ccc2c(c1)[C@]1(CC(=O)N(CC(C)C)C1c1ccccc1)C(=O)N2C (some centres not stated)	none (no result: AHR act, GRIN3A LBD mod)
Cc1cccc(OCCCC(=O)Nc2ccc(S(=O)(=O)Nc3onc(C)c3C)cc2)c1	rCAG RNA binder 48
COC(=O)c1c(NC(=O)COC(=O)c2ccc(O)cc2)sc2c1CCCCC2	GRIN3A LBD mod 18
CCN1CCN(C(=O)c2sc3ncnc(N4CCc5ccccc5C4)c3c2C)CC1	AHR act 49
COc1cc2cc(NC(C)=O)cc(NCc3ccccc3)c2cc1OC	GRIN3A LBD mod 11.9 (no result: AHR act)
CN(C)c1nc(-c2ccccn2)nnc1-c1ccccc1	AHR act 84.8
S=C1NCCOc2ccccc21	none (no result: AHR act, GRIN3A LBD mod)
Oc1ccc(Br)cc1/C=N/n1c(COc2ccccc2)n[nH]c1=S	GRIN3A LBD mod 10 (no result: AHR act)
COc1ccc(OC)c(NC(=O)Nc2ccc(O)c3ccccc23)c1	AHR act 48.6
O=[N+]([O-])c1ccc(Nc2ccccc2)nc1	GRIN3A LBD mod 12
Cc1ccc(OCc2ccc(C(=O)NN)o2)c([N+](=O)[O-])c1	AHR act 97
CN1CCN(C(=O)c2cc3cc(F)ccc3[nH]2)CC1	none (no result: AHR act)
CC1(C(=O)NS(=O)(=O)c2ccc(Cl)s2)CCN1C(=O)C1CCCCC1 (configuration not stated)	none (no result: AHR act, GRIN3A LBD mod)
C[C@@H]1CN(C(=O)OC(C)(C)C)CCN1c1ccc(Br)c(C#N)c1	none (no result: AHR act, GRIN3A LBD mod)
O=C(NC[C@@H]1CC[C@@H](Cc2ccc(-c3ccccc3)cc2)O1)Nc1ccc(Br)cc1	GRIN3A LBD mod 24 (no result: AHR act)
O=S1(=O)CC(N2CC=CC2)CN1Cc1cn(Cc2cccc(C(F)(F)F)c2)nn1 (configuration not stated)	none (no result: AHR act, GRIN3A LBD mod)
C=CCNC(=O)Nc1ccc2c(c1)[C@]1(CC(=O)N(CC(C)C)C1c1ccccc1)C(=O)N2C (some centres not stated)	none (no result: AHR act, GRIN3A LBD mod)
O=C(c1cccc(Br)c1)N1CCC(Oc2cccnc2)CC1	none (no result: AHR act, GRIN3A LBD mod)
CC1(C)CC(=O)C=C(c2ccccc2F)C1=O	none (no result: AHR act, GRIN3A LBD mod)
Cc1ccc2nc(SCC(=O)c3ccc4c(c3)OCO4)[nH]c2c1	AHR act 57.3
C[C@H]1[C@@H](Cc2cc(Cl)cc(Cl)c2)N(c2ccccc2)c2ccccc2CN1Cc1ccccc1	none (no result: AHR act, GRIN3A LBD mod)
COc1ccc(CC(N)c2csc(NC(=O)Nc3cc(OC)ccc3OC)n2)cc1 (configuration not stated)	none (no result: AHR act, GRIN3A LBD mod)
CCn1cc(Br)c(C(=O)Nc2ccc(F)c(Cl)c2)n1	AHR act 51.4, GRIN3A LBD mod 15.2
O=S1(=O)c2c(cccc2N2CC[C@@H](O)C2)O[C@H]2CCN1C2	none (no result: AHR act, GRIN3A LBD mod)
O=C(O)C1Nc2ccc(OC(F)(F)F)cc2C2C=CCC12 (configuration not stated)	none (no result: rCAG RNA binder, ADAM17 inh, GRIN3A LBD mod, KLK7 zymogen act, ADAM10 inh)
C/C=C/c1ccc(O)c(OC)c1	none
COc1ccc(-c2cc(C(=O)NN=Cc3ccccc3[N+](=O)[O-])[nH]n2)cc1	none (no result: AHR act, GRIN3A LBD mod)
O=C(Nc1ccc2[nH]ccc2c1)c1cc(-c2ccc(Cl)cc2)nc2ccccc12	none (no result: AHR act, GRIN3A LBD mod)
C[C@@H]1CC=C[C@H]2[C@H]1C(=O)N(Cc1ccccc1)[C@H]2c1ccoc1	none
C[n+]1c2n(c3ccccc31)N=C(c1ccc(Br)cc1)CS2	AHR act 60
CN(C)c1nc(N)nc(/C(C#N)=C/C2CC3C=CC2C3)n1 (configuration not stated)	AHR act 47
Cc1cc(C(=O)N/N=C/c2ccc(-c3cccc(Cl)c3Cl)o2)n[nH]1	GRIN3A LBD mod 13.1
O=C(N/N=C/c1ccco1)c1cccc(NC(=O)c2cccc(Cl)c2)c1	AHR act 55
COCCn1c(SCC(=O)Nc2ccc(C(N)=O)cc2)nc2c([nH]c3ccccc32)c1=O	AHR act 52
Cc1ccc2[nH]c(C(=O)Nc3ccc(F)cc3)cc2c1	none
COc1ccc(N2CCCN(CC(=O)Nc3ccc(Cl)cc3)CC2)cc1	none (no result: AHR act, GRIN3A LBD mod)
Nn1c(SCC(=O)Nc2nccs2)nnc1-c1cc(-c2ccc(F)cc2)n[nH]1	none (no result: AHR act, GRIN3A LBD mod)
COc1cc(/C=C(/C(=O)c2cccs2)c2nc3ccccc3[nH]2)cc(OC)c1O	AHR act 114
CCOC(=O)c1ccc(NC(=O)c2nn(CC)cc2Br)cc1	none
COc1cccc(C(=O)COc2ccc(NC(=O)c3cccs3)cc2)c1	none
CCOC(=O)C1CSCCS(=O)(=O)N1Cc1cccc(F)c1 (configuration not stated)	none (no result: AHR act, GRIN3A LBD mod)
C=CCN1C(=O)/C(=C/c2ccc(O)cc2)S/C1=N/c1nccs1	GRIN3A LBD mod 20
Fc1ccc(-c2csc(-c3ccncc3)n2)cc1	GRIN3A LBD mod 26
COc1cccc(-c2noc(-c3ccc(Cl)nc3)n2)c1	AHR act 54
Cc1ccc(-c2csc(NC(=O)c3ccc(C)o3)n2)cc1	none

Screens from PubChem.
